About 79,000 compounds went through this panel and 15% of them were active in at least one assay; those are over-represented in the sample as a whole. Activity calls are given as the source filed them. Rule as the data show it: active = growth inhibition above about 70%; inactive = the rest.
What was measured:
[1] = NCI Yeast Anticancer Drug Screen. Data for the rad50 strain (AID 155);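 also: 0% = growth of vehicle-only cultures of the same strain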; settings: S. cerevisiae rad50 strain growth inhibition; at 50.0 µM; hits give high values
Outline: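 DNA repair mutant yeast, compound exposure, growth read-out; inhibition is taken relative to vehicle.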

[2] = NCI Yeast Anticancer Drug Screen. Data for the mec2-1 strain (AID 157); settings: S. cerevisiae mec2-1 strain, at 50.0 µM, hits give high values
Outline: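 Cells of the genetically defined mec2-1 yeast strain are incubated with test compound. Inhibition of growth is calculated against vehicle-treated controls.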

[3] = NCI Yeast Anticancer Drug Screen. Data for the sgs1 mgt1 strain (AID 161);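 also: 0% = growth of cultures given vehicle only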; settings: S. cerevisiae sgs1 mgt1 strain, at 50.0 µM, hits give high values
Outline: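 Read-out: growth inhibition vs vehicle controls. Cells: mutant yeast strain deficient in DNA damage repair.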

[4] = NCI Yeast Anticancer Drug Screen. Data for the cln2 rad14 strain (AID 165);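 also: 0% = growth equal to vehicle treated cultures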; settings: S. cerevisiae cln2 rad14 strain, at 50.0 µM, hits give high values
Outline: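 The screen exposed genetically defined yeast (cln2 rad14) to test compounds and scored growth inhibition relative to vehicle-treated controls.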

[5] = NCI Yeast Anticancer Drug Screen. Data for the bub3 strain (AID 167); settings: S. cerevisiae bub3 mutant strain, at 50.0 µM, hits give high values
Outline: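 In this screen, a yeast mutant lacking normal mitotic checkpoint function is challenged with compound. Relative growth versus vehicle gives the inhibition value.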

[6] = NCI Yeast Anticancer Drug Screen. Data for the mlh1 rad18 strain (AID 175); settings: S. cerevisiae mlh1 rad18 strain growth inhibition; at 50.0 µM; hits give high values
Outline: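 Compound-treated yeast growth, normalised to vehicle controls. Strain bears defined DNA repair mutations.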

Measured: growth inhibition

CC(C)CC(O)C(C)C (stereo unspecified)
inactive: [1] -18.3% | [2] -15.8% | [3] 0.15% | [4] 31.3% | [5] -6.8% | [6] 1.35%

C/C=C(/C)c1cccc(OCc2ccccc2)c1OCc1ccccc1
inactive: [1] -19.1% | [2] 9.35% | [3] -5.65% | [4] -21.6% | [5] -17.3% | [6] -7.05%

CCOC(=O)c1c[nH]c2ccc(-c3ccccc3)cc2c1=O
inactive: [1] 4.65% | [2] 39.8% | [3] 4.6% | [4] 20.4% | [5] 40.7% | [6] 24.9%

Nc1nc(Cl)cc(Nc2cc(Cl)cc(Cl)c2)n1
active: [1] 83.2% | [3] 79.7% | [6] 82.3%
inactive: [2] 53.6% | [4] 63.7% | [5] 59.6%

CC(=O)Oc1ccc(C2c3cc(OC(C)=O)c(OC(C)=O)cc3CC3C(=O)OCC32)cc1OC(C)=O (stereo unspecified)
inactive: [1] 2.45% | [2] -4.85% | [3] 2.6% | [4] -36.3% | [5] 12.3% | [6] 1.1%

CC[N+](C)(CC)CCNc1cc2c(c3c(=O)c4ccccc4sc13)CCCC2
active: [1] 99.2% | [2] 99.7% | [3] 99.1% | [4] 99.2% | [5] 99% | [6] 99%

CC(=O)NNc1ccc(C(=O)O)cc1
inactive: [1] 13.2% | [2] 1% | [3] 1.85% | [4] -13.4% | [5] -2.7% | [6] -2.4%

ClC1C2C=CC(C2)C12OCCO2 (stereo unspecified)
inactive: [1] 2.35% | [2] 11.7% | [3] -1.6% | [4] 6.85% | [5] -10.7% | [6] -18.4%

C=CS(=O)CCCCCCC (stereo unspecified)
inactive: [1] 25.1% | [2] -1.3% | [3] -13.9% | [4] -68.5% | [5] 4.45% | [6] -34.4%

O=C(CC[n+]1ccccc1)NCCCCCCNC(=O)CC[n+]1ccccc1
inactive: [1] -17.9% | [2] -31.9% | [3] -23.5% | [4] 7.5% | [5] -17.4% | [6] -21.9%

Cc1ccc(N=NC2Sc3nc4ccccc4n3C2=O)cc1 (stereo unspecified)
inactive: [1] -7.1% | [2] 9.75% | [3] -0.7% | [4] -35.5% | [5] 16.3% | [6] 13.2%

FC(F)(F)c1nc(Nc2ccccc2)c2[nH]cnc2n1
inactive: [1] -16.4% | [2] 4.55% | [3] 2.45% | [4] -20.9% | [5] 12.2% | [6] -4.6%

COC(=O)N/N=C/c1ccc(C)cc1
inactive: [1] -4.1% | [2] -8.05% | [3] -10% | [4] -37.9% | [5] -3.9% | [6] -4.1%

O=C1OC(=O)C(c2ccccc2)=C1c1ccccc1
inactive: [1] 10.6% | [2] 5% | [3] 9.55% | [4] -10.8% | [5] 5.95% | [6] 24.9%

Cc1ccc(N=Nc2ccc(C)cc2NC(=O)/C=C/c2ccccc2)cc1
inactive: [1] -21.5% | [2] -34.5% | [3] 6.65% | [4] 8.4% | [5] -6.35% | [6] -8.65%

Oc1ccc(Oc2cc3c(cc2Oc2ccc(O)cc2)-c2nc-3nc3[nH]c(nc4nc(nc5[nH]c(n2)c2cc(Oc6ccc(O)cc6)c(Oc6ccc(O)cc6)cc52)-c2cc(Oc5ccc(O)cc5)c(Oc5ccc(O)cc5)cc2-4)c2cc(Oc4ccc(O)cc4)c(Oc4ccc(O)cc4)cc32)cc1
inactive: [1] -94.7% | [2] -56.7% | [3] -119% | [4] -99.7% | [5] -80.5% | [6] -104%

COc1ccc(/C(C)=N/NC(=O)CC(=O)N(C(=O)c2ccccc2)c2ccc(C)cc2)cc1
inactive: [1] -8.45% | [2] -36% | [3] -6.5% | [4] 8.15% | [5] -27.2% | [6] -17.9%

CCOC(=O)C(CC[C@@H]1N[C@H](C(N)=O)Cc2c1[nH]c1ccccc21)C(=O)OCC
inactive: [1] 8.5% | [2] -9.85% | [3] 5.3% | [4] 7.55% | [5] 7.9% | [6] -13.7%

CCCC(SCC(=O)O)SCC(=O)O
inactive: [1] 14.4% | [2] -6.05% | [3] -6.85% | [4] -41.8% | [5] -4.75% | [6] -17%

COC(=O)[C@H](Cc1ccc(OC(C)(C)C)cc1)N[C@H](C)C(=O)N[C@@H](Cc1ccccc1)C(=O)OCc1ccccc1
inactive: [1] 35.5% | [2] 35.1% | [3] 50.1% | [4] 67% | [5] 62.4% | [6] 57%

COc1ccc(NC2C(=O)C3(C)CCC2C3(C)C)cc1 (stereo unspecified)
inactive: [1] -17.2% | [2] -10.9% | [3] -8.25% | [4] -49.3% | [5] 12.2% | [6] -41.1%

CN(C)c1ccc(C2SCC(=O)N2NS(=O)(=O)c2cccc(C(=O)O)c2)cc1 (stereo unspecified)
inactive: [1] 5.05% | [2] -21.2% | [3] -10.8% | [4] 4.75% | [5] -24.6% | [6] -2.2%

Nc1nc(Nc2ccccc2)c2ncn(C3OC(CO)C(O)C3O)c2n1 (stereo unspecified)
inactive: [1] 12.7% | [2] 1.25% | [3] 0.25% | [4] -1.35% | [5] 3.6% | [6] -12.3%

CC1(C)CN(CCC#N)C(c2ccc([N+](=O)[O-])cc2)O1 (stereo unspecified)
inactive: [1] 2.95% | [2] 3.3% | [3] 8.1% | [4] -9.4% | [5] 14% | [6] -14.8%

O=C1CCCC2=C1CC1=C(CCCC1=O)N2c1ccc([N+](=O)[O-])cc1
inactive: [1] -35.8% | [2] -30.1% | [3] -42% | [4] -10.3% | [5] 0.45% | [6] -19.3%

CCOC(=O)c1ccc(-n2cnc(-c3ccc([N+](=O)[O-])cc3)c2)cc1
inactive: [1] -4.55% | [2] -7.2% | [3] -8.8% | [4] -7.15% | [5] -1.15% | [6] -16.2%

Cc1ccc(O)c(Cc2cc(C)cc(Cc3cc(C)ccc3O)c2O)c1
inactive: [1] 30.2% | [2] -7.85% | [3] 15.2% | [4] 36.9% | [5] -2.85% | [6] 42.4%

O=[N+]([O-])c1ccc(Oc2ccccc2-c2ccccc2)c([N+](=O)[O-])c1
inactive: [1] -2% | [2] -3.7% | [3] 11.6% | [4] -73.7% | [5] 8.2% | [6] 14.4%

CC(=O)Oc1ccc(OC(C)=O)c(C(=O)O)c1
inactive: [1] 15.1% | [2] -2.65% | [3] 2.9% | [4] -39.3% | [5] -2.3% | [6] 17.4%

Cc1ccc2c(c1)C1(OC(=O)c3ccccc31)c1ccc(F)cc1O2 (stereo unspecified)
inactive: [1] 55% | [2] 12.8% | [3] 36.9% | [4] 36.8% | [5] 22.7% | [6] 18.1%

CCCCC(CC)COS(=O)(=O)O (stereo unspecified)
inactive: [1] -16.3% | [2] 2.25% | [3] -30.9% | [4] -42% | [5] -27% | [6] -42%

O=C(O)/C(Cc1ccc([N+](=O)[O-])cc1)=N\O
inactive: [1] -4.2% | [2] 6.85% | [3] -25.4% | [4] -16.6% | [5] 17.4% | [6] -2.8%

CSc1ccc(NC(=O)Nc2ccc(Cl)cc2C(=O)c2ccccc2)cc1
active: [1] 96.5% | [2] 97.8% | [3] 93.7% | [4] 98% | [5] 88.5% | [6] 97.8%

CCOC(CCNCC(OCC)OCC)OCC
inactive: [1] -46.5% | [2] -56.2% | [3] -29.4% | [4] -11.1% | [5] -4.8% | [6] -22.4%

NC(Cc1cc(I)c(Oc2ccc(O)c(I)c2)c(I)c1)C(=O)O (stereo unspecified)
inactive: [1] -5.1% | [2] -1.35% | [3] -9.5% | [4] -27.5% | [5] -30.5% | [6] 33.4%

N#CC(N)(C(=O)CCC(=O)Nc1cccc(Cl)c1)c1ccc(Cl)cc1 (stereo unspecified)
inactive: [1] 1.7% | [2] 12.6% | [3] 7.7% | [4] 8.15% | [5] -2% | [6] 2.15%

— PubChem BioAssay (NCI)
